About 950 (1.4%) of roughly 69,000 compounds showed an effect of 50% or more. For the sample, strong results were picked, then their nearest neighbours and some compounds at random.
Test system: Mycobacterium tuberculosis
Experiment: Cornell M. t heat shock assay; further: in the data most compounds retested in dose-response had high values
Format: functional, organism-based
Parameters: dose or concentration left out as unconfirmed

Compound | Percent Effect
CN(C)C(=O)c1cn2cc(-c3ccccc3Cl)n(CC3CC3)c(=O)c2n1 | 22.72%
COCc1ncn2c1CN(C(=O)c1ccc3ccccc3n1)CC2.O=C(O)C(F)(F)F | -56.59%
CC(C)(C)c1cc(NC(=O)CN2CCCC2Cn2cncn2)on1 (centres undefined) | 2.377%
Cc1cccc(CNC2CCCc3c2cnn3Cc2ccccc2)c1.Cl (centres undefined) | -5.892%
COc1ccc(CN2CC(O)CN(C(=O)OCC(C)C)CC2=O)cc1 (centres undefined) | 43.83%
CC(=O)N1CCN(C(=O)Cc2cnc(-c3c(Cl)cccc3Cl)s2)CC1 | 3.544%
Cc1ccc(C(C)NCCc2nccn2Cc2ccccc2)o1 (centres undefined) | -11.63%
Cn1nc(C2CCCN(C(=O)CO)C2)cc1O (centres undefined) | 54.18%
Cc1nc2c(c(NCc3cc4ccccc4s3)n1)CCNCC2 | -9.753%
Cl.Cl.O=C(NCc1cncc2c1CCN(Cc1cccs1)C2)C1CC1 | 3.264%
OC1(CN2CCCC2)CCCN(Cc2c[nH]c(CC3CCCC3)n2)C1 (centres undefined) | 109.3%
Cc1cc(NCCc2nc(C)c[nH]2)nc(-c2ccccc2O)n1 | 7.352%
Cc1ccc2c(c1)CCC2NCc1c(C)nn(C)c1N1CCOCC1.Cl (centres undefined) | -16.61%
CC1=N[C@@]2(CC[C@@H]3CN(Cc4cccc(Cl)c4)C[C@@H]32)C(=O)N1CC1CC1.O=C(O)C(F)(F)F | 3.209%
COCCN1CCN(c2cccc(C)n2)Cc2ccc(C)nc21.O=C(O)C(F)(F)F.O=C(O)C(F)(F)F | 28.62%
CN1C(=O)[C@H](OC(N)=O)[C@@H](C(=O)Nc2ccccc2)C12CCNCC2 | 31.45%
COCC1CN(C(=O)Cc2cccs2)Cc2nnn(CC3CC3)c21 (centres undefined) | -31.31%
COCC(=O)N1CCCC(C)(c2nncn2C)C1 (centres undefined) | 11.29%
O=C(NCC1CC1)C12CC(CN1Cc1nccs1)C2 | 54.2%
CC(C)c1cc(CN2CCC(N)CC2)no1 | -1.347%

Compound | Percent Effect
Cc1nc(CCN)cc(N2CCC(O)(c3ccc(Cl)cc3)CC2)n1 | -16.16%
CNc1cc(C)nc(N2Cc3cnn(Cc4ccc(F)cc4)c3C2)n1 | -20.76%
Cc1ccc(CNC(=O)NCc2nccn2C)c(OC(C)(C)C)c1 | 2.123%
Cc1cnn(CCNCc2csc(-c3ccccc3)n2)c1 | 104.4%
CC1CN(CC(=O)NCCc2ccccc2)CCN1c1nccs1 (centres undefined) | -17%
Cc1nc2cc(-c3nccn3C)nn2c(N2CCC(O)CC2)c1C.Cl | 0.7953%
CN(C)[C@@H]1CN(C(=O)Cc2cccc(F)c2)[C@@H]2CCCO[C@H]12.O=C(O)C(F)(F)F | -1.237%
CCC(C)N1Cc2c(C(=O)N3CCOCC3)nn(C)c2C1.O=C(O)C(F)(F)F (centres undefined) | -5.344%
CNc1ncc2c(n1)CN(Cc1ccc(Cl)cc1)C2=O | -7.307%
COc1c(C)cnc(CN2CCCC2c2noc(C3CC3)n2)c1C (centres undefined) | -0.8434%
Cc1ccc(CN2CCC3(CCCN(Cc4ccc(F)c(F)c4)C3)C2)o1 (centres undefined) | 10.97%
O=C(O)C(F)(F)F.O=C(O)C(F)(F)F.O=C(O)C(F)(F)F.c1cnc(NC[C@H]2OC[C@@H]3CCN(Cc4nccs4)C[C@@H]32)nc1 | -22.37%
Cc1cc(-c2nccs2)nc(C2CCN(Cc3ccncc3)CC2)n1.Cl | -12.67%
COCCN1CCc2cc(C(=O)NC(C)C)c(NCC3CC3)nc2CC1.O=C(O)C(F)(F)F.O=C(O)C(F)(F)F | -25.1%
Cc1cc(NC2CCCN(Cc3ccc(F)cc3)C2)n2nc(C)cc2n1 (centres undefined) | 55.79%
Fc1ccccc1CN1CCC(c2noc(-c3ccccn3)n2)CC1 | 13.63%
Cc1ccc(C(=O)N2Cc3c(CN(C)C)nn(C)c3C2)cc1C.O=C(O)C(F)(F)F | -17.18%
O=C(NCc1ccccn1)[C@@]12CCO[C@@H]1CCN(c1ncccn1)C2 | 92.45%
Cc1nc2ccccc2nc1CN1CCCCC1Cn1cncn1 (centres undefined) | 12.5%
CCCN1CCN(Cc2cc(Cl)cc(Cl)c2)[C@H]2CS(=O)(=O)C[C@H]21 | 31.79%

Compound | Percent Effect
CCc1cc2cc(OC)c(OC)cc2nc1SCCN1CCCCC1.Cl | -12.6%
O=C(CCc1ccsc1)NCC1CCN(C2CC2)C1 (centres undefined) | -16.29%
Cc1ccc(CNCc2cccc3cn[nH]c23)c(OC2CCOC2)c1 (centres undefined) | 3.326%
Cc1ccc(-c2cn[nH]c2C2CCCN(c3ccnc(C)n3)C2)cc1 (centres undefined) | 19.62%
O=C(O)C(F)(F)F.O=C(O)C(F)(F)F.O=C(O)C(F)(F)F.O=C1C[C@H]2[C@@H](CCN2Cc2ccccn2)N1CCN1CCOCC1 | -15.17%
CC(C)CCC1=NC2(CCN(C(=O)N3CCN(C)CC3)CC2)C(=O)N1 | 15.27%
COCC1c2nnn(CC3CC3)c2CCN1C(=O)c1cc(C)[nH]c1C (centres undefined) | 70.57%
c1csc(-c2noc(CNCCn3cccn3)n2)c1 | -3.991%
COCCNS(=O)(=O)c1ccc2c(c1)CCN(C(=O)c1cncn1C)C2 | 91.56%
CCN(CC)C(=O)c1ccc(-c2ccsc2)nc1C | 85.72%
CCOc1ccc(CN2CCc3nc4ccsc4c(=O)n3CC2)cc1.Cl | 16.23%
COc1ccc(-c2nc(CNCCn3cccn3)cs2)cc1 | 106.9%
Cc1cc(NCc2ccc(CO)cc2)n2nc(C)cc2n1 | 10.67%
COCCn1cncc1CN1CCCC(C)(c2ccccc2)C1 (centres undefined) | 52.06%
Cn1cccc1CN1CCc2ncnc(-c3cccnc3)c2CC1 | -25.32%
O=C1N(Cc2ccc(F)cc2)CCCC12CCN(C1CCSCC1)C2 (centres undefined) | 56.84%
CC(=O)N1CCCC2(C1)CN(C(=O)c1ccncc1)CCO2 (centres undefined) | -1.478%
CO[C@@H]1CCN(Cc2ccoc2)C[C@@H]1Cc1ccccc1.O=C(O)C(F)(F)F | 28.11%
Cc1ccc(Oc2c(F)cccc2OC[C@@H](N)CC(C)C)cc1 | 104.6%

Reference: ChEMBL document CHEMBL3988442, “University of Dundee, Small-Polar-MMV Screening Library” (2021)
